The campaign covered roughly 66,000 compounds. About 960 (1.5%) showed an effect of 50% or more. Shown is part of a subset that was picked to be rich in strong results.
Test system: Trypanosoma brucei
Assay: Trypanosoma brucei 72 hour study
Format: functional, organism-based
Set-up: scale not given: in the data most compounds retested in dose-response had high values

CCCn1c(N2CCCCC2)nc2c(C)nn(C)c2c1=O
Percent Effect (30.3 µM, […]): -27.42%

CCCn1c(N2CCCC(C)C2)nc2c(C)nn(C)c2c1=O (centres undefined)
Percent Effect (30.3 µM, […]): 99.54%

CCCn1c(N2CCCC2)nc2c(C)nn(C)c2c1=O
Percent Effect (30.3 µM, […]): -10.23%

CC(C)CS(=O)(=O)N1C[C@H]2C[C@H](C(=O)N3CCOCC3)[C@@H](C1)O2
Percent Effect (30.3 µM, […]): -39.74%

COc1ncccc1CNc1snc(Cl)c1C#N
Percent Effect (30 µM, 30.03 µM): -23.85%

CC(C)c1cc(C(=O)NCCCN(C)C)nc(N2CCCC2)n1
Percent Effect (30.3 µM, […]): 85.35%

CCN(CC)CCNC(=O)c1cc(C(C)C)nc(N2CCCC2)n1
Percent Effect (30 µM, 30.03 µM): -3.491%

COCCCNC(=O)c1cc(C(C)C)nc(N2CCCC2)n1
Percent Effect (30.3 µM, […]): -9.807%

Cc1nc(C(=O)N2CC[C@@]3(C[C@@H](NS(C)(=O)=O)CCO3)C2)cs1
Percent Effect (30.3 µM, […]): -224.6%

Cc1ccn(-c2ccc(NCc3ccnc(N4CCCCC4)c3)nn2)n1
Percent Effect (30.3 µM, […]): 100.1%

Cc1ccn(-c2ccc(NCc3ccccc3F)nn2)n1
Percent Effect (30.3 µM, […]): -5.586%

Cc1ccn(-c2ccc(NCc3cccnc3N3CCCCC3)nn2)n1
Percent Effect (30.3 µM, […]): 1.055%

CC1c2ncc(CNC(=O)C3CC3)n2CCN1Cc1ccsc1.O=C(O)C(F)(F)F (centres undefined)
Percent Effect (30.3 µM, […]): -8.055%

N#Cc1cccc(S(=O)(=O)NC(=O)COCC(F)(F)F)c1
Percent Effect (30.3 µM, […]): -64.9%

O=C(CCOCC(F)(F)F)NS(=O)(=O)c1cccnc1
Percent Effect (30.3 µM, […]): -16.93%

N#Cc1cccc(S(=O)(=O)NC(=O)CCOCC(F)(F)F)c1
Percent Effect (30.3 µM, […]): 72.29%

CN(C)c1ncc(-c2cc(C(=O)NCCC#N)n(CC3CC3)c2)cn1.O=C(O)C(F)(F)F
Percent Effect (30.3 µM, […]): -1.079%

Cn1cc(C(=O)N2CCCC(Cc3cccc4ncccc34)C2)cn1 (centres undefined)
Percent Effect (30.3 µM, […]): -45.5%

CC(C)(C)C(=O)NCCC(=O)NCCc1ccn(-c2ccccc2)n1
Percent Effect (10 µM): -35.6%

COCCNC(=O)NCCc1ccn(-c2ccccc2)n1
Percent Effect (30 µM, 30.03 µM): 42.02%

CC(C)(C)C(=O)NCCc1ccn(-c2ccccc2)n1
Percent Effect (30 µM, 30.03 µM): 103.6%

O=C(CCNc1ncccn1)NCCc1ccn(-c2ccccc2)n1
Percent Effect (30 µM, 30.03 µM): 19.3%

CCC(CC)C(=O)NCCc1ccn(-c2ccccc2)n1
Percent Effect (10 µM): -35.97%

CC(C)CCC(=O)NCCc1ccn(-c2ccccc2)n1
Percent Effect (10 µM): 100.3%

CC(C)CC(=O)NCCCc1cc(N)n(-c2ccccc2)n1
Percent Effect (30 µM, 30.03 µM): -23.13%

CCN(CC)C(=O)NCCc1ccn(-c2ccccc2)n1
Percent Effect (10 µM): 99.69%

CC(C)(CNC(=O)NCCc1ccn(-c2ccccc2)n1)C(N)=O
Percent Effect (10 µM): -34.81%

CC(C)c1nc(C2CCCN2Cc2nnc(C3CCC3)o2)no1 (centres undefined)
Percent Effect (10 µM): -24.2%

CN(C)CC(=O)N1CCCC1c1cncc(Oc2ccc(F)cc2)n1 (centres undefined)
Percent Effect (30.3 µM, […]): -19.56%

COc1c(C2CCCN2C(=O)c2ccc(C#N)c(C)n2)c(C)nn1C (centres undefined)
Percent Effect (10 µM): -24.86% | Percent Effect (30.3 µM, […]): 0.3708%

CCc1nc(CSc2nnc(N)n2C2CC2)no1
Percent Effect (30.3 µM, […]): -10.47%

Cc1ccccc1Cc1nc(CSc2nnc(N)n2C2CC2)no1
Percent Effect (30.3 µM, […]): 69.45%

Cc1ccccc1Cc1nc(CSc2nnc(N)n2C)no1
Percent Effect (30.3 µM, […]): 30.54%

O=C1NCCN1C1CCN(CCOc2ccccc2F)CC1
Percent Effect (10 µM): -33.22%

Cc1ccc(CN2C[C@@H]3CCCO[C@@H]3[C@H](N(C)Cc3ccco3)C2)o1.O=C(O)C(F)(F)F.O=C(O)C(F)(F)F
Percent Effect (30 µM, 30.03 µM): 25.08%

CCCN1CCCn2c(nc(CNC(=O)c3cnoc3C)cc2=O)C1.O=C(O)C(F)(F)F
Percent Effect (30 µM, 30.03 µM): 19.21%

COC1CCN(C(=O)Cc2csc(-c3ccc(F)cc3)n2)CC1
Percent Effect (30.3 µM, […]): 9.7%

CN1CCCc2c1nc1c(c2N)CCCC1.O=C(O)C(=O)O
Percent Effect (30.3 µM, […]): 6.357%

Cc1oc(-c2cc(F)cc(F)c2)nc1CN1C[C@@H](C)NC[C@@H]1C
Percent Effect (30.3 µM, […]): 16.81%

CN(C)[C@@H]1CN(Cc2ccccc2O)C[C@H]1c1cn(C)c2ccccc12.Cl
Percent Effect (30.3 µM, […]): 100%

Cc1cccc(CN2Cc3ncn(C)c3C(COCC(=O)N(C)C)C2)n1.O=C(O)C(F)(F)F.O=C(O)C(F)(F)F.O=C(O)C(F)(F)F (centres undefined)
Percent Effect (30.3 µM, […]): -54.51%

COc1cccc(CN2CCCC2c2c(C)nn(C)c2C)c1 (centres undefined)
Percent Effect (30 µM, 30.03 µM): -36.92%

COc1ccnc(NC(=O)c2cscc2C)c1
Percent Effect (30 µM, 30.03 µM): 88.82%

COc1ccc(F)cc1-c1ccccc1CC1CNCCNC1=O.Cl (centres undefined)
Percent Effect (30.3 µM, […]): -18.15%

CN(C)c1ncc2c(O)nc(C3CCNCC3)cc2n1.Cl
Percent Effect (30.3 µM, […]): -29.5%

CC(=O)N1CCCC2(C1)CN(c1nncs1)CCO2.O=C(O)C(F)(F)F (centres undefined)
Percent Effect (30.3 µM, […]): -90.31%

Cc1cccc(S(=O)(=O)N2CC[C@H]3CO[C@H](CN(C)C)[C@H]3C2)c1.O=C(O)C(F)(F)F
Percent Effect (30 µM, 30.03 µM): 25.11%

Cc1ncoc1C(=O)N1CCn2c(COCC3CC3)cnc2C1C (centres undefined)
Percent Effect (30.3 µM, […]): 10.54%

Cc1cc(N(C)C)cc(C2CCN(S(=O)(=O)c3cccnc3)C2)n1 (centres undefined)
Percent Effect (30.3 µM, […]): -0.05808%

CCCc1cc(C(=O)N2CC(c3ccncc3)C2)ccn1
Percent Effect (30.3 µM, […]): -10.84%

Cn1ccnc1C(=O)NCc1cnc2n1CCN(CC1CC1)CC2.O=C(O)C(F)(F)F.O=C(O)C(F)(F)F
Percent Effect (30.3 µM, […]): -46.77%

CCNC(=O)NCCc1csc(N2CCCC2)n1
Percent Effect (30 µM, 30.03 µM): -10.34%

CN1CCNC(Cc2ccc(-c3ccncc3)cc2)C1=O.Cl (centres undefined)
Percent Effect (30.3 µM, […]): -41.95%

COCCN1CCC(CNC(=O)CCc2cc(F)ccc2F)C1 (centres undefined)
Percent Effect (30 µM, 30.03 µM): -4.617%

O=C(CN1CCCCC1)N1CCC(c2cc(=O)n3c(n2)CCCCC3)C1.O=C(O)CC(O)(CC(=O)O)C(=O)O (centres undefined)
Percent Effect (30.3 µM, […]): -11%

CCCn1ccnc1-c1cccc(NC(=O)C2CCCOC2)c1 (centres undefined)
Percent Effect (30.3 µM, […]): -87.17%

CCOCC1CN(C(=O)c2cnoc2C)Cc2cnn(C)c21.O=C(O)C(F)(F)F (centres undefined)
Percent Effect (30.3 µM, […]): -5.791%

O=C(NCCc1nnc2n1CCC2)NCC1(c2ccccc2)CC1
Percent Effect (30.3 µM, […]): 3.515%

COc1ccc(-c2ccc(C3CNCCO3)nc2)cc1.Cl (centres undefined)
Percent Effect (30.3 µM, […]): -17.4%

CN(C)[C@@H]1CCN(C(=O)NC2CCCC2)[C@H]1Cc1cnn(C)c1.O=C(O)C(F)(F)F
Percent Effect (30 µM, 30.03 µM): -1.718%

O[C@]12CC[C@H](CC1)N(Cc1ccc(F)cc1)C2CN1CCOCC1 (some centres undefined)
Percent Effect (30.3 µM, […]): -19.63%

CSCC[C@@H](CO)Nc1ccc(-c2nc(-c3ccccc3C)no2)cn1
Percent Effect (30.3 µM, […]): 99.8%

Cc1cnc(N)c(C(=O)C2CCN(C(=O)c3ccccc3F)CC2)c1
Percent Effect (30 µM, 30.03 µM): 31.22%

CN(C)CCN1C2(CCN(Cc3nccs3)C2)c2ccccc2S1(=O)=O.O=C(O)C(F)(F)F.O=C(O)C(F)(F)F (centres undefined)
Percent Effect (30.3 µM, […]): -461.1%

CSc1ccc(-c2nc(CN3CCNCC3C)c(C)o2)cc1 (centres undefined)
Percent Effect (30.3 µM, […]): 65.66%

CC(C)NC1CCc2[nH]c(=O)ccc2C1.O=C(O)C(F)(F)F (centres undefined)
Percent Effect (30.3 µM, […]): -14.11%

CNCCNc1nccc(-c2cn(C)nc2C)n1
Percent Effect (30.3 µM, […]): -7.529%

CCC1c2ccc(C)n2CCN1C(=O)Cn1cnc2sc(C)cc2c1=O (centres undefined)
Percent Effect (30.3 µM, […]): 55.61%

CNC(=O)CN1CCOCC2(C1)CN(C(=O)CC(C)C)CCO2.O=C(O)C(F)(F)F (centres undefined)
Percent Effect (30 µM, 30.03 µM): -16.33%

Cc1cc(F)ccc1S(=O)(=O)NCC(O)c1cccn1C (centres undefined)
Percent Effect (30.3 µM, […]): 2.147%

Cc1cc(C2CCCN2Cc2ccn(C)c(=O)c2)on1 (centres undefined)
Percent Effect (30.3 µM, […]): 6.831%

COc1cc(C2Nc3cc(Cl)ccc3C3=NCCN32)ccc1O (centres undefined)
Percent Effect (30.3 µM, […]): 69.32%

Cc1nc(C2(O)CCCNCC2)sc1CCOc1ccccc1.Cl (centres undefined)
Percent Effect (30.3 µM, […]): 41.97%

Cc1cc(S(=O)(=O)N(CC(N)=O)CC(C)C)ccc1Br
Percent Effect (30.3 µM, […]): 1.83%

N#Cc1c2n(c3c(=O)[nH]cnc13)CCCC2
Percent Effect (30 µM, 30.03 µM): -59.85%

COc1cccc(-c2noc(C3CCN(Cc4ccccc4F)C3)n2)c1.Cl (centres undefined)
Percent Effect (30.3 µM, […]): -18.78%

CCOC(=O)N1CCc2ccccc2C12CCNCC2.Cl
Percent Effect (30.3 µM, […]): -45.47%

Cc1ccc(-n2cc(CN3CCOCC(CN(C)C)C3)cn2)cc1C (centres undefined)
Percent Effect (30.3 µM, […]): 98.04%

O=C(c1cc(-c2ccn(CC3CC3)n2)n2ccccc12)N1CCCO1
Percent Effect (30.3 µM, […]): -0.5665%

COCCNc1ccc(CC2CCCNC2)cn1.Cl (centres undefined)
Percent Effect (30.3 µM, […]): 0.7781%

Cc1n[nH]cc1CNC1(Cc2ccc(Br)cc2)CCCCC1
Percent Effect (30.3 µM, […]): 80.83%

CC(C)c1ncc(-c2cc(C3CCC3)nc(N)c2C#N)cn1
Percent Effect (30 µM, 30.03 µM): 17.32%

Cc1ccc(C)c(-n2cc(CN3CC[C@@H](O)C3)c(-c3ccccc3)n2)c1
Percent Effect (30.3 µM, […]): 100.3%

COCCN1CCC2(CC1)CC(NC(=O)CC1CC1)c1ccccc1O2.O=C(O)C(F)(F)F (centres undefined)
Percent Effect (30.3 µM, […]): -15.57%

Cc1c[nH]nc1C1CCN(C(=O)Cn2cccn2)C1 (centres undefined)
Percent Effect (30.3 µM, […]): -30.39%

Cc1nc(C2(O)CCCNCC2)sc1CCOc1ccc(Cl)cc1.Cl (centres undefined)
Percent Effect (30.3 µM, […]): 101.5%

O=C(O)CC(O)(CC(=O)O)C(=O)O.OCCN(Cc1ccncc1)CC1(c2ccc(Cl)cc2)CCCC1
Percent Effect (30.3 µM, […]): 12.41%

O=C(O)C(F)(F)F.O=C(O)C(F)(F)F.O=C1COC2(CCN(Cc3cccs3)CC2)CN1c1cccnc1
Percent Effect (30 µM, 30.03 µM): -14.7%

O=C(O)C(F)(F)F.O=C(O)C(F)(F)F.c1cnc(N2CCC3(CCN(CC4CC4)CC3)CC2)nc1
Percent Effect (30.3 µM, […]): 8.512%

c1coc(-c2nc3c(c(NCc4n[nH]c5c4CCC5)n2)CCNCC3)c1
Percent Effect (30 µM, 30.03 µM): -54.29%

CC(C)N1CCC2(CC1)CC(NCc1ccccn1)c1ccccc1O2.O=C(O)C(F)(F)F.O=C(O)C(F)(F)F.O=C(O)C(F)(F)F (centres undefined)
Percent Effect (30 µM, 30.03 µM): 2.75%

Nc1ncc(CN2CCC(O)(c3ccccc3F)CC2)cn1
Percent Effect (30.3 µM, […]): -5.013%

Br.Cc1ccc(C(=O)CN(C2=NCCCCC2)c2ccccc2)cc1
Percent Effect (30 µM, 30.03 µM): -7.636%

— ChEMBL document CHEMBL3988442, “University of Dundee, Small-Polar-MMV Screening Library” (2021)
